Drawing on PubChem BioAssay AID1240 (Sanford-Burnham Center for Chemical Genomics, 2008), this text covers displacement for 69 compounds.

Structures are written as SMILES. Out of some 50,000 compounds screened, about 800 (1.6%) showed an effect of 50% or more. The full list was thinned out, with strong results kept by preference.

The target in the assay is Bcl-2-like protein 10 (Homo sapiens) (UniProt Q9HD36). Description: TR3 peptide-Bcl-B binding displacers, biochemical primary FP assay, phenotype converters (AID 1240).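 Note: 0% = Bcl-B with tracer peptide and DMSO and 100% = tracer peptide lacking Bcl-B.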 As to conditions: GST-Bcl-B / FITC-TR3 peptide fluorescence polarization; stronger effect = higher value; compound at 3.75 mg/L. For orientation: In fluorescence polarisation assays a small probe gives low polarisation when free and higher when bound to something large.
Sequence of Bcl-2-like protein 10 (Homo sapiens) (Q9HD36 whole entry, looked up): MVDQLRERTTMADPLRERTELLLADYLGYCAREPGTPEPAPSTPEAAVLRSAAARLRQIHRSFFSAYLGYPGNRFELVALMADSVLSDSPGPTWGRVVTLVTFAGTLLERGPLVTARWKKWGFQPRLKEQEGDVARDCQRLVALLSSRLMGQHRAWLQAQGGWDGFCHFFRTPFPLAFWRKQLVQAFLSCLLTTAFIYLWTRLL
Consider `COc1ccc(OCCCCN2CCN(C)CC2)cc1`, for which the displacement is -5.8%.
For `COc1ccc(-c2cc(-c3ccc(Cl)cc3)c(C#N)c(N)n2)cc1`, the displacement is 6.4%.
In the case of `C/C(=N\NC(=O)c1cc2ccccc2cc1O)c1ccco1` it was 10%; in that of `CC(=O)C1=C(O)C(=O)N(C)C1c1ccccc1[N+](=O)[O-]` (centres undefined), 2.8%; in that of `COc1cc(C(=O)c2cc(Br)ccc2NC(=O)COc2ccc(C)cc2)cc(OC)c1OC`, 17.2%.
Then `COc1cc(NC(=O)CCCOc2ccccc2)c(OC)cc1Cl`, with 71.9%; and `O=[N+]([O-])c1ccc(-c2ccc(/C=N/n3cnnc3)o2)cc1`, with 139%; and `N/C(=N\OC(=O)c1ccc(Cl)c([N+](=O)[O-])c1)c1ccccc1Cl`, with 1.1%.
In the case of `O=c1nc(/C=C/c2cc3c(cc2[N+](=O)[O-])OCO3)cc(C(F)(F)F)[nH]1` it was 30.4%.
For the compound `O=C1OC(c2ccccc2F)=N/C1=C\c1ccccc1[N+](=O)[O-]`, the displacement is 4.1%.
Then `CCN1CCc2c(sc(NC(=O)Nc3ccc(Cl)c(Cl)c3)c2C(N)=O)C1`, with 111%; and `COc1ccc(N2C(=O)NC(=O)/C(=C/c3ccc(-c4ccc([N+](=O)[O-])cc4C)o3)C2=O)cc1`, with 13.6%.
In the case of `COc1ccc(/C(N)=N/OC(=O)c2ccc(Cl)cc2)cc1` it was 83.7%.
In the case of `CN(C)/C=C1\N=C(c2ccccc2Br)OC1=O` it was -1.7%; in that of `Cc1ccc(-c2nc3cc(Cl)ccc3o2)cc1NC(=O)c1ccc2c(c1)OCCO2`, 102%.
Take `Cn1nnnc1SCc1ccc(F)cc1`: the displacement is -4%.
For the compound `CCOc1cc(/C=C2/C(=O)NC(=O)N(c3ccccc3)C2=O)ccc1OCc1ccc([N+](=O)[O-])cc1`, the displacement was determined as 75.9%.
In the case of `O=C1c2cccc3c(N4CCCCC4)ccc(c23)C(=O)N1CCO`, the displacement was 66.1%.
Turning to `CC(=O)NC(NC(C)=O)c1ccc(F)cc1`, the displacement was -2.4%.
In the case of `CCCCOc1ccc(C(=O)Nc2ccc(-c3nc4ncccc4o3)cc2)cc1` it was 10.6%; in that of `Cc1ccc(-c2nc3cc(NC(=O)COc4ccccc4C)ccc3o2)cc1`, -6.6%; in that of `CCOc1cccc(C(=O)Nc2ccc(C(=O)Nc3cccc(-c4nc5ccccc5o4)c3)cc2)c1`, 0.7%.
In the case of `COC1C(C)=CC(=O)N1Cc1ccccc1` (centres undefined) it was 4.4%.
In the case of `CCOC(=O)N1CCN(S(=O)(=O)c2ccc(C)cc2)C1` it was 10.6%; in that of `COc1ccc(C=C2C(=O)c3ccccc3C2=O)c(OC)c1`, 181%; in that of `COc1ccc(/C=C/C(=O)O)cc1S(=O)(=O)NCc1ccccc1`, 7.2%.
With `O=C(/C=C/c1ccc(-c2ccccc2[N+](=O)[O-])o1)Nc1ccc(NC(=O)c2ccco2)cc1`, the displacement was -0.2%.
In the case of `Cc1cc([N+](=O)[O-])nn1C(=O)c1nn(C)cc1Br` it was 0.4%; in that of `O=c1oc2ccc(Br)cc2cc1-c1csc(-c2cc3cc([N+](=O)[O-])ccc3oc2=O)n1`, -5.4%.
Then `COc1ccc(CC(=O)Nc2cccc(NC(=O)c3cccc(Cl)c3)c2)cc1OC`, with -0.7%; and `COc1ccccc1N1CCN(C(=O)COc2ccc(Cl)cc2C)CC1`, with -4.5%; and `Cc1cccc(NC(=O)/C(C#N)=C\c2ccc(Sc3ccccc3)o2)c1C`, with 74.9%.
In the case of `O=C(Nc1ccc(-c2nc3ncccc3o2)cc1)c1ccc(-c2ccc(Br)cc2)o1` it was 88.1%; in that of `CN(C)CCNC(=O)/C(=N\O)c1ccccn1`, 15.9%; in that of `O=C(O)/C=C/c1cccc(NS(=O)(=O)c2cccs2)c1`, -13%.
On to `COc1ccc(C(=O)/C=C/c2ccc(-c3ccccc3[N+](=O)[O-])o2)cc1`, for which the displacement is 13.8%.
Regarding `COC(=O)c1cc(-c2ccc(Br)cc2)nc2ccccc12`, the displacement is 0%.
In the case of `O=C(NCc1cccnc1)c1cccc(S(=O)(=O)N2CCCCC2)c1` it was 2.2%.
In the case of `CC(=O)NC1=NC(=O)/C(=C\c2cccc(F)c2)S1` it was -29.1%; in that of `COc1cccc2c1NC(c1ccccc1Br)C1CC=CC21` (centres undefined), -4.2%.
In the case of `CCOc1ccc(-n2c(O)c(C=C3C=CC=N3)c(=O)[nH]c2=O)cc1` it was 13.1%.
As for `O=C1OC(c2ccccc2Br)=N/C1=C\c1cccnc1`, the displacement was 4.7%.
Then `O=C(Cc1ccc(Cl)cc1)NNC(=O)C1CCCO1` (centres undefined), with 2.5%; and `O=C(N/N=C/c1cccc([N+](=O)[O-])c1)C1CC(=O)N(c2ccc(F)cc2)C1` (centres undefined), with -10.4%.
As to `Cc1cc(/C=C2/SC(=O)NC2=O)c(-c2ccccc2)n1-c1ccccc1`, the displacement was determined as -9.6%.
`Cc1c(-c2ccc(Cl)cc2)nc2ccccc2c1C(=O)Nc1ccc(F)cc1F`: the displacement was -9.1%.
Then `O=C(NCc1ccncc1)c1ccc(Cl)cc1`, with -3.5%.
Turning to `COc1c(Cl)ccc(Cl)c1C(=O)NCCc1ccccc1`, the displacement came out at -18.4%.
In the case of `CCOn1c(=O)c(C)[n+]([O-])c2ccccc21` it was 14.9%; in that of `N#Cc1c(-c2cccc(Br)c2)c(C#N)c2nc3ccccc3n2c1N`, 109%.
Then `COc1cc(/C=C2/SC(=S)NC2=O)ccc1OCc1ccc(I)cc1`, with -8.4%.
Then `O=C(COc1ccccc1)Nc1ccc2nn(-c3ccc(Cl)cc3)nc2c1`, with 6.3%.
Regarding `Cc1ccc(-c2csc(-c3cc4cc([N+](=O)[O-])ccc4oc3=O)n2)cc1`, the displacement is -7.9%.
As for `O=[N+]([O-])c1cccc2c1NC(c1ccc(Cl)cc1)C1CC=CC21` (centres undefined), the displacement was determined as 7.5%.
Then `Cc1ccc2oc(-c3cccc(NC(=O)/C=C/c4cccc([N+](=O)[O-])c4)c3C)nc2c1`, with -24.7%; and `CC(=O)CC(c1ccccc1)S(=O)(=O)c1ccccc1C` (centres undefined), with 0.2%.
Then `CC1CCN(Cc2c(O)ccc3c4c(c(=O)oc23)CCC4)CC1`, with 12.8%.
With `Clc1ccc(Nc2nc(-c3ccncc3)nc3ccccc23)cc1`, the displacement came out at 109%.
In the case of `O=C1/C(=C/c2ccc(-c3cccc([N+](=O)[O-])c3)o2)SC(=S)N1Cc1ccco1` it was 9.9%; in that of `C/C(=N\N=C1\NC(=O)C(CC(=O)Nc2ccc(Cl)cc2Cl)S1)c1ccc(Cl)cc1` (centres undefined), 15.5%.
In the case of `CCc1cc(C)cc(OCCOc2ccc([N+](=O)[O-])cc2/C=C2/SC(=S)N(C)C2=O)c1` it was 20.5%; in that of `Cc1cccc(N2C(=O)c3ccc(-c4ccc5c(c4)C(=O)N(c4cccc(C)c4)C5=O)cc3C2=O)c1`, 6.7%; in that of `Nc1nonc1C(=O)N/N=C/c1cc(Cl)cc(Cl)c1O`, 9%.
As for `Nc1c(Cc2ccccc2)ccc2c1C(=O)c1ccccc1C2=O`, the displacement came out at 10.3%.
Then `COc1ccc(-c2nc3cc(N)ccc3o2)cc1OC`, with 2.7%; and `COc1ccc2c(c1)OCC/C2=N\OC(=O)c1ccccc1OC`, with -7.8%; and `Cc1ccc(/C=C(\C#N)c2nc3ccccc3s2)cc1`, with 88.3%.
In the case of `COc1ccc(/C=C2/SC(=O)N(CC(=O)Nc3ccc(F)c(Cl)c3)C2=O)cc1OC` it was 12.3%.
Then `CCOc1cc(/C=C2\C=C(c3ccc(Br)cc3)OC2=O)ccc1OC(C)=O`, with 12.6%.
